This passage reports AC50 and activity, negative = inhibition results from PubChem BioAssay AID1851 (National Center for Advancing Translational Sciences (NCATS), 2009).

Molecules are shown by their SMILES. The whole screen tested about 16,000 compounds, of which about 5,100 (32%) were called active. Inconclusive results (about 25%) are left out. The call rests on the fitted dose curve; in most records, active means well fitted curve in the direction sought with a large enough effect; inconclusive means small, poorly fitted or top-dose-only effect, or effect the other way; inactive means no such curve, though single readings can be large or run the other way. The list shows a part of the results.

A word on the AC50: it is the concentration giving half of the maximal activity seen.
On the % scale 0 is the no-effect control and ±100 the full control effect.

The target of the experiment is Cytochrome P450 3A4 (Homo sapiens) (UniProt P08684). The experiment can be described thus: Cytochrome panel assay with activity outcomes. To be noted: recombinant CYP, pro-luciferin dealkylation, luminescence, p450-cyp3a4; series mostly up to 57.1 µM.
Sequence of Cytochrome P450 3A4 (Homo sapiens) (P08684 whole entry, looked up): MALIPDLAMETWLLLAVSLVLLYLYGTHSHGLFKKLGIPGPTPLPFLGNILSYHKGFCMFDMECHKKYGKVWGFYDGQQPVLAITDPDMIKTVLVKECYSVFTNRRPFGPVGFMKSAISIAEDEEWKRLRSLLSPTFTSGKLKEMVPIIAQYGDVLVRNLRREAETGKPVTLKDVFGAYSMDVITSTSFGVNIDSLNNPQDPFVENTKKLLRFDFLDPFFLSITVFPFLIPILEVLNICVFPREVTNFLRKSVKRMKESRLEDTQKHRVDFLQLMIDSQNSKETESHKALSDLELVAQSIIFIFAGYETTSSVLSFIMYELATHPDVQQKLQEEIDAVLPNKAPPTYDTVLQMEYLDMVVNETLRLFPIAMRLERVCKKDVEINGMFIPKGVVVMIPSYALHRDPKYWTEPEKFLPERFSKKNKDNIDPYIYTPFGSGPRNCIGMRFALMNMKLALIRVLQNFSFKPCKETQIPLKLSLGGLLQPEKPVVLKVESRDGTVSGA
Turning to `O=c1nc2ccccc2c2n1C[C@H](CN1CCN(c3ccccc3)CC1)N2`, the AC50 result is “inactive”.
Consider `COCCNc1nc(-c2cccc(NS(C)(=O)=O)c2)nc2ccccc12`, for which the AC50 was 12.6 µM (active).
On the same count and under the same terms, the same measure for `CCCn1nnnc1NC(=O)c1ccc(C)cc1Cl`: “inactive”.
Consider `CCOC(=O)c1cc2c(=O)n3ccccc3nc2n(CCCOC)c1=NC(=O)C(C)(C)C`, for which the AC50 was 15.8 µM (active).
On the same count and under the same terms, the same measure for `COc1ccc(CNc2nc(-c3cccc(NS(C)(=O)=O)c3)nc3ccccc23)c(OC)c1`: 2.51 µM (active).
Turning to `COc1cccc(CN2C(=O)N(C(C)C)C(N(O)C(=O)NC(C)C)C2(C)C)c1OC` (stereo not given), the activity, negative = inhibition was -12.5% [at 2.29 µM] (inactive).
Take `CCOC(=O)c1nnn(-c2nonc2N)c1-c1ccc(C)cc1`: the activity, negative = inhibition was -14.1% [at 2.29 µM] (inactive).
Consider `Cc1cc(NC(=O)COc2ccc(Cl)cc2Cl)n(-c2ccccc2)n1`, for which the activity, negative = inhibition is -28.2% [at 11.4 µM] (inactive).
In the case of `N#CCCn1cc(/C=N/O)c(-c2ccc(Cl)cc2)n1`, the AC50 is 12.6 µM (active).
For `C[N+]1(C)CCC(=C(c2ccccc2)c2ccccc2)CC1`, the activity, negative = inhibition was -28% [at 25.6 µM] (inactive).
`CC(=O)Nc1ccc(S(=O)(=O)N2CCC(N(C)CCC(C)C)CC2)cc1`: the AC50 result was “inactive”.
Regarding `COc1ccc2cc(C(=O)Nc3ccc(F)cc3)sc(=O)c2c1OC`, the activity, negative = inhibition was -4.97% [at 2.29 µM] (inactive).
For the molecule `COc1cccc(CNC(=O)CCNC(=O)Cn2ccc3ccccc3c2=O)c1`, the AC50 is 14.1 µM (active).
Still for that read-out and setting: in the case of `COc1ccc(C(=O)CN2CCN(c3ccc(F)cc3)CC2)cc1OC` it was 28.2 µM (active); in that of `CCCCN(C)S(=O)(=O)c1ccc(C(=O)Nc2nnc(CSC)o2)cc1`, “inactive”.
Still for that read-out and setting: in the case of `COc1cc2c(cc1OC)-c1cc(NCc3ccccn3)nc(=O)n1CC2` it was “inactive”; in that of `CC1(C)CC2(CC(C)(C(=O)CSc3nc4ccccc4s3)OC2=O)C(=O)O1` (stereo not given), 10 µM (active).
On to `NCCSc1nc(-c2ccccc2)c(-c2ccccc2)o1`, for which the activity, negative = inhibition is -23.1% [at 11.4 µM] (inactive).
Consider `CCOC(=O)c1[nH]c(C)c(C(=O)OCC(=O)N2c3ccccc3CC2C)c1C` (stereo not given), for which the activity, negative = inhibition was -26.3% [at 2.29 µM] (inactive).
For the molecule `COc1ccc(-c2csc(N3C(=N)SCC3=O)n2)cc1`, the AC50 entry is “inactive”.
The same measure, in the same setting: in the case of `O=S(=O)(c1ccccc1S(=O)(=O)N1CCCCC1)N1CCCCC1` it was 8.91 µM (active).
With `COc1ccc(-c2nc(NC(=O)c3ccccc3)sc2-c2ccc([N+](=O)[O-])cc2)cc1`, the activity, negative = inhibition was 12.5% [at 2.29 µM] (inactive).
`COc1ccc(C2=NOC(C(=O)Nc3ccc(C(C)=O)cc3)C2)cc1OC` (stereo not given): the AC50 was 8.91 µM (active).
For the molecule `COc1cnc(-c2ccccc2)nc1Oc1cccc(C)c1`, the AC50 entry is “inactive”.
The same measure, in the same setting: in the case of `CCCC/C=C/C(NC(=O)c1cccs1)c1ccccc1` (stereo not given) it was 12.6 µM (active); in that of `Cc1ccc(S(=O)(=O)NCC(=O)N(CC(=O)NCc2ccco2)Cc2cccs2)cc1`, 4.47 µM (active); in that of `Cn1c(-c2ccc3c(c2)OCO3)cnc1NCc1ccccc1`, 7.94 µM (active).
Consider `COc1ccc(CNc2nc(-c3cccc(C#N)c3)nc3ccccc23)c(OC)c1`, for which the AC50 is 2.51 µM (active).
Regarding `CCN1C(=O)[C@H]2[C@H]3[C@H](O)[C@H](O)C/C(=N/OCC(C)C)[C@H]3CC[C@@H]2C1=O`, the activity, negative = inhibition is 19.2% [at 11.4 µM] (inactive).
Regarding `O=C1C=C(NCCc2cc(Br)c(O)c(Br)c2)C(=O)c2ncccc21`, the AC50 is 3.16 µM (active).
As to `COc1cccc(NC(=O)c2oc3ccccc3c2NC(=O)c2ccc3c(c2)OCO3)c1`, the AC50 is 1.78 µM (active).
For the molecule `CCOC(=O)N1CCN(Cc2nc3c(c(=O)[nH]c(=O)n3C)n2Cc2ccccc2C)CC1`, the concentration at half-maximal activity (AC50) was 3.98 µM (active).
Consider `OC(CN1CCCCC1)CN1CCCCC1`, for which the AC50 result was “inactive”.
With `COc1ccc(Nc2ncc3nc(-c4cccs4)c(=O)n(Cc4cccc(OC)c4)c3n2)cc1`, the AC50 entry is “inactive”.
As for `C[C@H](NC[C@H](O)CP(=O)(O)Cc1ccccc1)c1ccc(Cl)c(Cl)c1`, the AC50 result is “inactive”.
As for `Clc1cc2c(c(CSC3=NCN(CC4CC4)CN3)c1)OCOC2`, the activity, negative = inhibition is -21.4% [at 11.4 µM] (inactive).
Consider `CC(=O)COc1ccc2c(C)c(C)c(=O)oc2c1`, for which the activity, negative = inhibition was -1.64% [at 2.29 µM] (inactive).
Consider `Cc1ccc(S(=O)(=O)N(CC(=O)N2CCN(c3ccc(F)cc3)CC2)C2CCCCC2)cc1`, for which the AC50 is 1 µM (active).
Same read-out and setting: the same measure for `C[C@H](CO)NC(=O)[C@H](C)[C@@H]1C[C@@]1(C)[C@@H](NC(=O)OCc1ccccc1)c1ccccc1`: 5.01 µM (active).
Still for that read-out and setting: in the case of `Cc1ccc(C2C(=O)N(C3CCCC3)CC(=O)N2CC2COc3ccccc3O2)cc1` (stereo not given) it was 3.98 µM (active); in that of `O=C(/C=C\NCC(=O)c1ccccc1)c1ccc(F)cc1`, 14.1 µM (active); in that of `COc1ccc(-c2nc3cnc(Nc4cccc(OC)c4)nc3n(CCC#N)c2=O)cc1`, 3.98 µM (active).
As for `Cn1c(=O)c(-c2cccc(Cl)c2)nc2cncnc21`, the AC50 entry is “inactive”.
Still for that read-out and setting: the same measure for `CCOC(=O)N1CCN(C(=O)c2cnc3n(c2=O)CCS3)CC1`: “inactive”.
Same read-out and setting: in the case of `O=C1Nc2ccccc2/C1=N/c1sc2c(c1C(=O)NCCc1ccccc1)CCCC2` it was 7.08 µM (active).
With `CCCNC(=O)CSc1nc(-c2cccs2)cc(C(F)(F)F)n1`, the AC50 was 7.08 µM (active).
The same measure, in the same setting: in the case of `Cc1ccccc1CSc1nccn1-c1ccccc1` it was 5.01 µM (active).
As to `CN(C)c1oc(-c2ccccc2)nc1C#N`, the AC50 entry is “inactive”.
Turning to `CC1(C)S[C@@H]2[C@H](NC(=O)[C@@H](N)c3ccccc3)C(=O)N2[C@H]1C(=O)O[C@H]1OC(=O)c2ccccc21`, the AC50 was 1.58 µM (active).
The same measure, in the same setting: the same measure for `O=C(NCC1CCCO1)c1ccc(CS(=O)(=O)Cc2ccc(F)cc2)o1` (stereo not given): “inactive”.
As for `O=C(O)C[C@H]1OCC=C2C[N@@+]3([O-])CC[C@]45c6ccccc6N[C@@H]4[C@@H]1[C@H]2C[C@H]53`, the activity, negative = inhibition was -0.0687% [at 11.4 µM] (inactive).
Regarding `COc1ccc(Oc2nc3ccccc3nc2C(F)(F)F)cc1`, the activity, negative = inhibition was 2.66% [at 2.29 µM] (inactive).
For the molecule `CC(C)(C[C@@]1(C)NC(=O)NC1=O)OCc1ccccc1`, the activity, negative = inhibition was -6.17% [at 11.4 µM] (inactive).
In the case of `CN[C@H](CC(=O)O)C(=O)O`, the AC50 result is “inactive”.
With `CC(Oc1ccccc1)c1ccnn1S(=O)(=O)c1ccccc1` (stereo not given), the activity, negative = inhibition was -13.1% [at 11.4 µM] (inactive).
For `COc1cccc(-c2cc(C(=O)Nc3cccc(O)c3)no2)c1`, the AC50 is 10 µM (active).
Still for that read-out and setting: the same measure for `COc1ccc(NC(=O)N2CCCC3(CCN(C(=O)c4cccn4C)CC3)C2)cc1`: 25.1 µM (active); for `CN(C)C(=O)c1ccc(-c2cc(NCc3cccnc3)ncn2)cc1`: 15.8 µM (active); for `CN(C)CCO[C@](C)(c1ccccc1)c1ccccn1`: “inactive”.
On the same count and under the same terms, the same measure for `Cc1nn(Cc2ccc([N+](=O)[O-])cc2)c(=O)n1-c1cccc(F)c1`: “inactive”.
As to `COc1ccccc1-c1ccc2ncnc(N3CCN(C)CC3)c2c1`, the AC50 was 3.16 µM (active).
On the same count and under the same terms, in the case of `Cc1cccc(CNc2cc(-c3ccc(N(C)C)cc3)ncn2)c1` it was 6.31 µM (active).
With `Cc1[nH]c2ccccc2c1C(c1ccccn1)N1CCC(C)CC1` (stereo not given), the AC50 was 2.24 µM (active).
Still for that read-out and setting: the same measure for `O=S(=O)(c1ccccc1)N1CCC[C@@]2(CCN(c3ccccc3)C2)C1`: 5.01 µM (active); for `C#CCCCO/N=C1/C[C@@H](O)[C@@H](O)[C@@H]2[C@H]3C(=O)N(c4ccc(F)cc4F)C(=O)[C@@H]3CC[C@H]12`: 3.98 µM (active).
With `COc1ccc(OC)c(CNC(=O)CCNC(=O)Cn2ccc3ccccc3c2=O)c1`, the activity, negative = inhibition was 5.01% [at 2.29 µM] (inactive).
As to `COc1ccc(-c2cc(C(F)(F)F)nc(N3CCN(C)CC3)n2)cc1OC`, the AC50 result is “inactive”.
Regarding `COc1ccccc1-c1cncnc1NCc1cccc(C)c1`, the AC50 was 0.1 µM (active).
In the case of `COc1cccc(Cn2c(=O)c(-c3cccs3)nc3cnc(N4CCNCC4)nc32)c1`, the concentration at half-maximal activity (AC50) was 15.8 µM (active).
On the same count and under the same terms, the same measure for `COc1ccc(/C=N/NC(=O)c2ccccc2)cc1CN1CCN(c2ccc(F)cc2)CC1`: “inactive”.
`COc1ccccc1NC(=O)CSc1nc2ccccc2cc1Cc1ccccc1`: the half-maximal activity concentration (AC50) is 2.82 µM (active).
Take `CN1CCN(c2ncncc2-c2ccccc2Cl)CC1`: the AC50 is 1.58 µM (active).
For the molecule `O=C(c1ccncc1)N1CCC[C@@]2(CCN(Cc3ccccc3)C2)C1`, the concentration at half-maximal activity (AC50) is 15.8 µM (active).
Same read-out and setting: the same measure for `O=C(c1cccs1)N1CCN(C(=O)C(c2ccccc2)c2ccccc2)CC1`: “inactive”.
With `COCC(=O)N1CCC2(CC1)CCN(C(=O)Nc1cccc(F)c1)CC2`, the AC50 entry was “inactive”.
`CC(=O)Nc1ccc(NC2=Nc3ccccc3N3C2=Nc2c(c(C)nn2-c2ccccc2)C3c2ccccc2)cc1` (stereo not given): the AC50 entry was “inactive”.
Turning to `NC(=O)CC(c1ccccc1)c1ccco1` (stereo not given), the AC50 result was “inactive”.
On the same count and under the same terms, in the case of `COc1ccc(C2C(C#N)=C(N)N(Nc3ccccc3)C3=C2C(=O)CC(C)(C)C3)cc1C` (stereo not given) it was 2 µM (active).
Still for that read-out and setting: the same measure for `COc1ccccc1CNc1cc(-c2ccccc2OC)ncn1`: 15.8 µM (active).
As to `COc1ccc([C@@H]2CC(=O)c3c(O)cc(O[C@H]4O[C@@H](CO[C@H]5O[C@@H](C)[C@@H](O)[C@@H](O)[C@@H]5O)[C@@H](O)[C@@H](O)[C@@H]4O)cc3O2)cc1O`, the activity, negative = inhibition is -1.85% [at 25.6 µM] (inactive).
As for `CCCC12CN3CC(CCC)(CN(C1)C3C(O)C(O)C(O)CO)C2=O` (stereo not given), the activity, negative = inhibition was 0.643% [at 11.4 µM] (inactive).
As to `C[C@@H]1/C=C\CC(=O)OC[C@H]2O[C@@H](C=C[C@@H]2O)[C@H](C)/C=C\CC(=O)OC[C@H]2O[C@H]1C=C[C@@H]2O`, the activity, negative = inhibition was -21.3% [at 11.4 µM] (inactive).
Same read-out and setting: in the case of `O=[N+]([O-])c1ccc(N2CCOCC2)nc1` it was -4.02% [at 2.29 µM] (inactive).
Same read-out and setting: the same measure for `CCCC(=O)NNC(=O)Nc1ccccc1`: -11.8% [at 2.29 µM] (inactive); for `CC(C)=NO[C@@H](C)c1cn([C@@H]2COC[C@@H]2O)nn1`: -6.38% [at 11.4 µM] (inactive).
As to `CC(C)NC(=O)C1CC(=O)N(c2ccc(F)c(Cl)c2)C1` (stereo not given), the activity, negative = inhibition is 5.88% [at 2.29 µM] (inactive).
The same measure, in the same setting: the same measure for `CC(=O)c1ccc(S(=O)(=O)NC(=O)NC2CCCCC2)cc1`: -6.04% [at 25.6 µM] (inactive).
Turning to `O=C(c1ccncc1)N1CCC2(CC1)CN(c1ccccc1)C2`, the AC50 result was “inactive”.
For `Nc1cc(Cl)ccc1Oc1ccc(Cl)cc1`, the AC50 entry is “inactive”.
The same measure, in the same setting: the same measure for `c1ccc(CNc2ncncc2-c2ccc3c(c2)OCO3)cc1`: 0.501 µM (active).
